# Results filed as inconclusive are left out. Where a call stands in place of a potency, no number is given. Active and inactive are the calls of the source. The call rests on the fitted dose curve; in most records, active means well fitted inhibition curve with a large enough effect; inconclusive means small, poorly fitted or top-dose-only effect; inactive means flat fitted curve, though single readings scatter.
# Tested on: Zika virus NS2B-NS3 protease
# Assay: Primary screen GU AMC qHTS for Zika virus inhibitors (AID 1347154); further: nearly all actives have a fitted effect of over 70% in size
# Conditions: Zika NS2B-NS3 unlinked protease, AMC fluorogenic substrate; series mostly up to 54.1 µM
# Method in brief: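 Unlinked Zika NS2B hydrophilic domain/NS3 protease domain noncovalent complex (25 nM final) in 10 mM Tris-HCl pH 8.0, 0.01% Tween 20, with AMC peptide substrate. Fluorescence (ex 340, em 450 nm) change over 15 min, room temperature; percent inhibition fitted to 4-parameter Hill equation.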
row,SMILES,Potency
1,c1ccc2c(c1)sc1ccccc12,inactive
2,O=C1CN=C(c2ccccc2)c2cc([N+](=O)[O-])ccc2N1,inactive
3,CC1(C)C(C=C(Cl)Cl)C1C(=O)OC(C#N)c1cccc(Oc2ccccc2)c1 (stereo not given),inactive
4,CCc1cc2c(s1)-n1c(C)nnc1CN=C2c1ccccc1Cl,inactive
5,CC(=O)NC1CCSC1=O (stereo not given),inactive
6,CC(C)(C)c1ccc(O)cc1,inactive
7,COC1CC(=C(c2cccs2)c2cccs2)C[N+](C)(C)C1 (stereo not given),inactive
8,Clc1cccc(SC2CCNCC2)n1,inactive
9,NC(=O)CS(=O)C(c1ccccc1)c1ccccc1 (stereo not given),inactive
10,C#CC(O)(C=CCl)CC (stereo not given),inactive
11,C[N+]1(CCF)[C@@H]2CC[C@H]1CC(OC(=O)C(O)(c1ccccc1)c1ccccc1)C2 (stereo not given in full),inactive
12,O=C1OC(CCN2CCCCC2)OC1(c1ccccc1)c1ccccc1 (stereo not given),inactive
13,COP(=S)(OC)Oc1cc(Cl)c(Cl)cc1Cl,inactive
14,COC(=O)[C@@H](N)CCCN/C(N)=N/[N+](=O)[O-],inactive
15,C[C@]12CC[C@H]3[C@@H](CC[C@@]45O[C@H]4C(O)=C(C#N)C[C@]35C)[C@H]1CC[C@H]2O,inactive
